From PubChem BioAssay
Tau fibril FP: qHTS for Inhibitors of Tau Fibril Formation, Fluorescence Polarization; Potency, µM (series often up to 57.7 µM), for the others: at the top dose activity, negative = inhibition, usual class: inhibitors; K18 P301L tau heparin fibrillization, Alexa594 FP, 6 h; 280,000 compounds, 0.39% hits; Microtubule-associated protein tau (Homo sapiens), P10636; AID 1468, 2008; also: potency is read from the fitted curve at half-maximal effect; nearly all actives have a fitted effect of over 55% in size
Target sequence (P10636 561-689 P618L limits assumed): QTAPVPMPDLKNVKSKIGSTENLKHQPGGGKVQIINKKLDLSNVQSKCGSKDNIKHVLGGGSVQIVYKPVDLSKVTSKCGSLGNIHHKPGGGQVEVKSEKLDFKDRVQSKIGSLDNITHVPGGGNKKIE
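Read-out: fluorescence polarization of Alexa 594-labeled tau (0.24 uM), 555 nm excitation, 632 nm emission. Mixtures held 15 uM unlabeled K18 P301L, compound and 20 uM heparin, pH 7 acetate buffer, incubated 6 hr at 37 C.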
Tau ThT inhib: qHTS for Inhibitors of Tau Fibril Formation, Thioflavin T Binding | 270,000 compounds, 2.1% hits | AID 1460, 2008 | Potency, µM (top dose mostly 57.4 µM), for inactives: at the highest dose activity, negative = inhibition, most hits filed as inhibitors | Microtubule-associated protein tau (Homo sapiens), P10636 | recombinant tau K18 P301L, heparin-induced fibrillization, ThT fluorescence; also: potency is read from the fitted curve at half-maximal effect; nearly all actives have a fitted effect of over 55% in size
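Aggregation was driven by heparin (20 uM final) acting on recombinant tau […] bearing P301L in 100 mM sodium acetate pH 7; fibrils were detected with Thioflavin T.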
Coupling enz: qHTS Assay for Inhibitors of Fructose-1,6-bisphosphate Aldolase from Giardia Lamblia: Coupling assay counterscreen. coupling enzyme system counterscreen, AmpLite Red fluorescence. activity change, negative = inhibition, % at 58.2 µM, hits read low. 290,000 compounds, 0.67% hits. AID 2472, 2010; in the data active = activity change below about -30%
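First, compound is pin-transferred into glyceraldehyde-3-phosphate coupling-enzyme reagent at 57.5 uM final and held 10 min at RT. Next, substrate, coupling system and AmpLite Red are added. After 20 min RT, fluorescence (525/598 nm) is read.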
Tau fluor cs: Counterscreen qHTS for Inhibitors of Tau Fibril Formation, Fluorescence Polarization; tau K18 P301L (four-repeat tau fragment) Alexa594 fluorescence, heparin fibrillization; Potency, µM (series often up to 57.7 µM), inactives show top-dose activity change, negative = decrease; 280,000 compounds, 0.93% hits; also: potency is read from the fitted curve at half-maximal effect; nearly all actives have a fitted effect of over 55% in size
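Human K18 P301L tau (15 uM unlabeled plus 0.24 uM Alexa 594-labeled, final) in 100 mM sodium acetate pH 7 was mixed with compound and 20 uM heparin and incubated 6 hr at 37 C.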
Numbers without * were called inactive; ? = inconclusive; / = no result given; [ ] = dose if it differs, or a comment. The list is not random: actives were taken first. Their share in the collection is about 2.7%. Unless noted, calls follow the shape of the dose curve; as a rule, active = well fitted curve in the direction sought with a large enough effect; inconclusive = small, poorly fitted or top-dose-only effect, or another doubt; inactive = no such curve, though single readings can be large; an effect the other way counts as inactive or inconclusive. % is scaled to controls: 0 for no effect and ±100 for the full control effect.

SMILES	Tau fibril FP	Tau ThT inhib	Coupling enz	Tau fluor cs
NS(=O)(=O)c1ccc(N/N=C/c2cn(-c3ccccc3)nc2-c2cccs2)c([N+](=O)[O-])c1	16.0%	2.51µM*	-1.2	?
Cc1ccc(OCCn2cc(/C=C3\C(=O)NN(c4ccccc4)C3=O)c3ccccc32)cc1	?	7.08µM*	-5.8	?
O=C(NC(=S)Nc1ccc(N2CCOCC2)cc1)c1ccco1	-1.2%	?	-2.0	-11.4%
O=C(COC(=O)c1ccc([N+](=O)[O-])o1)c1ccccc1	-2.2%	0.8%	-3.8	7.8%
N#CC1=C(SCC(N)=O)NC2=C(C(=O)c3ccccc32)C1c1ccc(Cl)cc1 (configuration not stated)	?	14.1µM*	-1.7	?
COc1cc(C/C=C\c2ccccc2)c(OC)cc1O	?	20µM*	-46.8*	?
O=[N+]([O-])c1ccc(-c2nc(-c3cccs3)c(-c3cccs3)[nH]2)cc1	?	5.62µM*	-3.7	7.94µM*[quencher]
COc1ccc(CNc2oc(/C=C/c3cccc(OC)c3)nc2C#N)cc1	?	?	/	6.31µM*[quencher]
Cc1ccc(-c2ccc(=O)n(CC(=O)NC(C)c3ccccc3)n2)cc1 (configuration not stated)	-11.6%	2.7%	/	-8.7%
Cc1ccc(NC(=O)CN2C(=O)S/C(=C\c3cccn3C)C2=O)cc1	-10.5%	-1.0%	-0.3	-14.4%
N[C@H](CSSC[C@@H](N)C(=O)O)C(=O)O	/	/	-1.5	/
CC(CNc1nc2ccccc2c2nc(-c3ccccc3)nn12)c1ccccc1 (configuration not stated)	-12.9%	1.2%	/	-29.2%
CCOC(=O)c1c(C)oc2c1c1c(c3ccccc32)OCN(Cc2cccnc2)C1	?	17.8µM*	-56.6*	?
Cc1ccc([N+](=O)[O-])cc1N=Nc1c(-c2ccc([N+](=O)[O-])cc2)[nH]n(C(N)=S)c1=O	2.2%	?	-0.9	?
Cc1ccc(-n2c(=O)c3ccc(C(=O)NCc4ccccc4Cl)cc3n(CC(=O)Nc3cccc(F)c3)c2=O)cc1	15.8µM*	6.9%	/	?
O=c1c(-c2ccc(F)cc2)nc2cnc(N3CCOCC3)nc2n1CCc1ccccc1	/	/	0.2	/
CCOc1ccc(NC(=O)Cc2cccc3ccccc23)c([N+](=O)[O-])c1	3.2%	-11.4%	0.0	-19.6%
COc1ccc(C(=O)Cc2nnc(C)s2)c(OC)c1	-6.3%	?	-33.7*	-9.2%
CCCCNC(=O)CSc1nc2ccc(N3CCOCC3)cc2c(=O)n1Cc1ccc(OC)cc1	-4.6%	?	-30.7*	-21.8%
Cc1[nH]c2ccccc2c1/C=N/Nc1nc(Nc2ccc(F)cc2)nc(N2CCOCC2)n1	?	28.2µM*	-1.1	31.6µM*[quencher]
CCOC(=O)c1c(S(=O)(=O)NCC(=O)N(C)Cc2ccccc2)c(C)n(C)c1C	0.1%	3.8%	/	0.4%
COc1cc(NC(=O)c2cc3c(s2)-c2ccccc2OC3)cc(OC)c1OC	9.1%	?	/	6.31µM*[quencher]
Cc1cc(N2CCOCC2)nc2ccc(NC(=O)CCC(=O)N3CCC(C)CC3)cc12	-7.3%	-8.1%	-33.0*	-13.1%
Cc1nn(CC(=O)N2CCC(C)CC2)c(=O)c2cc3occc3n12	-0.6%	7.0%	/	3.0%
Cc1ccc(S(=O)(=O)ON=C2CCN(S(=O)(=O)c3ccccc3)CC2)cc1	6.4%	11.8%	0.1	3.6%
SMILES	Tau fibril FP	Tau ThT inhib	Coupling enz	Tau fluor cs
O=C(N=Nc1c(O)n(Cc2ccccc2)c2ccccc12)c1ccc(O)cc1	-10.3%	14.1µM*	-2.5	?
Cc1cc(C)cc(NC(=O)Nc2ccc3nc(N4CCN(C)CC4)cc(C)c3c2)c1	?	?	/	7.94µM*[quencher]
O=C(O)CCCN1C(=O)/C(=C\c2ccc(-c3nc4ccccc4s3)o2)SC1=S	?	2.51µM*	-2.4	?
COc1ccccc1NS(=O)(=O)c1cccc(-n2c(O)c(C=Nc3ccccc3C(=O)O)c3ccccc3c2=O)c1	-16.6%	15.8µM*	4.7	?
CCOc1ccc2nc3sc(C(=O)N4CCN(C)CC4)c(N)c3cc2c1	9.5%	12.6µM*	-2.1	?
CN(Cc1ccccc1)S(=O)(=O)c1ccc(NC(=O)c2cc(=O)c3ccccc3o2)cc1	?	3.5%	/	?
N#CC1=C(N)C(C#N)(C#N)C(c2ccncc2)C2CN(C(=O)OCc3ccccc3)CC=C12 (configuration not stated)	?	25.1µM*	1.6	-15.1%
Cc1oc2ncn(CC(C)C)c(=O)c2c1C(=O)NCCCN1CCC(C)CC1	-2.9%	-4.1%	/	-6.9%
COc1cccc(NC(=O)Cn2cc(S(=O)(=O)N3CCCC3)c(S(=O)(=O)N3CCCC3)c2)c1	-9.5%	-2.8%	/	-22.8%
O=C(NN=C1c2ccccc2-c2ccccc21)c1ccccc1	?	22.4µM*	-0.2	-21.5%
CCOC(=O)C1CCN(C(=O)c2cc(COc3ccc(OC)c4ccccc34)on2)CC1	/	/	-37.2*	/
COc1ccccc1/C=C1\SC(=S)N(C(C(=O)O)c2ccccc2)C1=O (configuration not stated)	-2.3%	?	20.3	-2.3%
CN(C)c1ccc(/C=C(/NC(=O)c2ccccc2)C(=O)N/N=C/c2ccc([N+](=O)[O-])c(O)c2)cc1	2.1%	3.98µM*	-16.0	14.1µM*[quencher]
CC(=O)Nc1ccc(S(=O)(=O)NC2=C(N3CCN(Cc4ccccc4)CC3)C(=O)c3ccccc3C2=O)cc1	-9.5%	15.8µM*	-43.9*	14.1µM*[quencher]
COc1ccc(CCNC(=O)Cn2ncc3c(C)n(Cc4ccccc4F)c(C)c3c2=O)cc1OC	-12.9%	3.7%	/	-10.3%
O=S(=O)(Nc1cc2nc3ccccc3nc2n1Cc1ccccc1)c1ccc(Cl)cc1	?	?	-55.1*	14.1µM*[quencher]
O=C(NCCc1ccccc1)c1c[nH]c2ccc(S(=O)(=O)Nc3ccccc3F)cc2c1=O	12.6µM*	-5.8%	/	?
COc1ccc(/C=N/NC(=O)C[n+]2ccccc2)c(OC)c1	4.5%	-1.6%	-1.0	2.2%
COc1ccc(NC(=O)CCCn2c(=O)c3cccn3c3ccccc32)c(OC)c1	-8.1%	?	/	-15.3%
O=C(N/N=C/c1cn(Cc2ccccc2)c2ccccc12)c1cccnc1	13.6%	?	1.3	?
CN(C)CCCNc1cc(C(C)(C)C)nc2c(-c3ccc(Cl)cc3)cnn12	10.0%	?	-3.2	15.8µM*[quencher]
Cc1ccc([N+](=O)[O-])cc1S(=O)(=O)NCCc1c(C)[nH]c2c(C)cccc12	12.2%	-16.8%	2.7	-20.7%
COc1ccc(N=Nc2ccc3ccccc3c2)c(O)c1	/	/	1.2	/
Cc1[nH]c2ccccc2c1/C=N/NS(=O)(=O)c1ccccc1	14.3%	?	-1.1	?
CC(C)NC(=S)N/N=C/c1c[nH]c2ccccc12	?	?	-1.8	?
